Test results reported in PubChem BioAssay (NCI).
Compounds without any hit were thinned out: in the full panel of roughly 83,000, 20% have a hit.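 Compound tested at a single concentration for 48 hours in 96-well plates; a percent growth value below 10 was scored as active.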 Unmarked numbers belong to inactive results. Activity calls are given as the source filed them.

The compounds below were run on SR leukemia (assay: NCI-60 one-dose screen, 48 h (100 = growth as untreated, 0 = no growth, -100 = all killed)). Settings: 10 µM unless noted.
Description: Growth inhibition of the SR human tumor cell line is measured as a screen for anti-cancer activity. Cells are grown in 96 well plates and exposed to the test compound for 48 hours. Compounds are tested at a single concentration, which is 10^-5 M for most compounds. The reported endpoint is percent growth (GI% or GIPRCNT), where numbers from 0 - 100% represent growth inhibition, and numbers from -100% - 0 represent cell death. For example, a value of 40 represents 60% growth inhibition. A value of 0 means no net growth occurred over the course of the experiment. A value of -40 indicates 40% of cells at the beginning of the experiment died by the end of the experiment. A value of -100 means all cells are dead at the end of the experiment.
NCI-60 Human Tumor Cell Lines Screen was performed using the standard one-dose NCI protocol, which is described in more detail at https://dtp.cancer.gov/discovery_development/nci-60/default.htm.
Compounds with GIPRCNT values below 10 were considered active. Activity score was based on GIPRCNT using the following formula: […]
Score is 0 for GIPRCNT values of 100 or above, 50 for GIPRCNT values of 0, and 100 for GIPRCNT values of -100.

SMILES	growth
COc1ccc(-c2nc3sccn3c2-c2ccnc(NCCCNS(=O)(=O)c3ccc4ccccc4c3)n2)cc1	57%
Cc1cccc(-n2c(C)nc3ccc(NC(=O)NCCCl)cc3c2=O)c1	95.9%
CCOC(=O)C1=C(CSC(=S)N(C2CCCCC2)C2CCCCC2)N(C)C(=O)NC1c1ccccc1 (stereo not given)	29.9%
COc1ccc(C2=CC(c3ccc(Oc4ccnc5cc(Cl)ccc45)c(OC)c3)c3c(nc(OC)[nH]c3=O)N2)cc1 (stereo not given)	13.4%
C=C1C(=O)O[C@H]2[C@H]1CC/C(COC(=O)NCc1cc(OC)c(OC)c(OC)c1)=C\CC[C@@]1(C)O[C@@H]21	4.5% (active)
CC(C)[C@H](CO)Nc1nc(Nc2ccc(C(=O)NCCNS(=O)(=O)c3cccc4c(N(C)C)cccc34)c(Cl)c2)c2ncn(C(C)C)c2n1	-10.7% (active)
CC(Br)C(Br)c1cc2c(cc1Br)OCO2 (stereo not given)	98.6%
Cc1cccc2cc(/C=C/C(=O)/C=C/c3ccc(Cl)cc3)c(=O)[nH]c12	0.572% (active)
COc1cc(C2C3=C(COC3=O)Nc3c2ccc2c3CCCC2)cc2c1OCO2 (stereo not given)	7.47% (active)
C=C1C(=O)O[C@H]2[C@H]1CC/C(Cn1cc(-c3ccsc3)nn1)=C\CC[C@@]1(C)O[C@@H]21	3.37% (active)
COc1cc(Br)c(OC)cc1Br	111%
Oc1ccc(N=Cc2ccccc2)cc1	30.9%
CCOC(=O)/C=C\C(=O)NC(N)=O	97.3%
CCCS(=O)(=O)c1nc(NC2CC2)cc(-c2ccc3c(ccn3C3CC(C)(C)NC(C)(C)C3)c2)n1	-14.5% (active)
COc1ccc(C(=O)/C=C/c2cc(C(=O)c3cc(OC)c(OC)c(OC)c3)ccc2OC)cc1	6.69% (active)
CCSc1nnc(NC(=O)Cc2ccc(Cl)cc2)s1	103%
O=C(c1c[nH]c2ccccc12)C(Sc1nc2ccccc2c(=O)[nH]1)c1ccccc1 (stereo not given)	67.9%
COc1cc(CNC(=O)CCSc2nc3ccccc3c(=O)n2Cc2cc(OC)c(OC)c(OC)c2)cc(OC)c1OC	11.1%
C=CC(=O)N[C@H](/C=C/C(=O)OCC)Cc1ccc(-c2cc(Cl)cc(Cl)c2)cc1	68.7%
FC(F)(F)c1cccc(-n2nnc3cnc(Nc4ccc(N5CCCCC5)cc4)nc32)c1	29.2%

SMILES	growth
COc1cccc(-c2nc3sccn3c2-c2ccnc(NCCCNS(=O)(=O)c3ccccc3)n2)c1	50.7%
OCc1c(-c2ccccc2)nc2sccn12	103%
O=C(Nc1ccc(I)cc1)c1cccc([N+](=O)[O-])c1O	31.6%
CN1CCN(CCCOc2ccc3nc(Nc4ccc(C(F)(F)F)c(Cl)c4)ccc3c2)CC1	-6.45% (active)
COc1cc(-c2csc(NC(=O)Nc3ccc(Cl)cc3Cl)n2)cc(OC)c1OC	23.1%
C/C(=C\c1csc(C)n1)[C@@H]1C[C@@H]2O[C@]2(C)CCC[C@H](C)[C@H](O)[C@@H](C)C(=O)C(C)(C)[C@@H](O)CC(=O)N1	-39.1% (active)
CCN(CC)CCCNc1nc(C)cc(Nc2ccc3nc(C)cc(N)c3c2)n1	110%
COc1cccc(-c2nc3sccn3c2-c2ccnc(NCCCNS(=O)(=O)c3ccc(F)cc3)n2)c1	28.9%
CNC(=O)Cc1nc(-c2cccc(NS(=O)(=O)c3c(F)cccc3F)c2F)c(-c2ccnc(Nc3ccccc3)n2)s1	76.4%
CCCOC(=O)C1(O)CCCC1	94.4%
O=S(=O)(NCCCNc1cc(-c2cn(-c3ccccc3)nc2-c2cccc(O)c2)ccn1)c1ccc(Br)cc1	-12.4% (active)
Cc1ccc(S(=O)(=O)NCCCNc2nccc(-c3c(-c4ccccc4)nc4sccn34)n2)cc1	33.9%
O=c1oc2cc(OS(=O)(=O)c3ccccc3)c(Cl)cc2c2c1CCCCCC2	63.4%
CC(CCc1ccccc1)NC(=O)c1n[nH]c(=O)c2ccccc12 (stereo not given)	60.7%
COc1ccc(OC)c(C(=O)c2oc3ccc(Br)cc3c2N)c1	10.2%
O=C(O)C(=Cc1c2ccccc2cc2ccccc12)C(=O)O	102%
O=C1NCC(c2cc3ccccc3[nH]c2=O)Nc2ccccc21 (stereo not given)	100%
CCNC(=O)CCCCC(=O)c1c(C)[nH]c(/C=C2\N=C(c3ccc[nH]3)C=C2OC)c1C	45.6%
COc1cc(OC)cc(-c2n[nH]nc2-c2ccc3c(c2)OCO3)c1	14.4%
CCOC(=O)CC/C(C)=N\Nc1ccc([N+](=O)[O-])cc1	39%
